HEK293 cAMP cs – raises cAMP in parental HEK293 cells, TSHR agonist counter-screen | Potency, µM (highest dose often 57.1 µM), without a hit: top-dose activation, most hits filed as activators | 73,000 compounds, 2.5% hits | AID 938 | parental HEK293 CNG cAMP sensor, membrane potential fluorescence; active = well fitted activation curve with a large enough effect; inconclusive = small, poorly fitted or top-dose-only effect; inactive = no such curve, though single readings can be large or run the other way; also: % of control where 0% means no effect; nearly all actives have a fitted effect of over 55% in size
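Counterscreen for endogenous-receptor signalling: CNG-channel HEK 293 cells report cAMP rise by membrane depolarization. After 60 min dye equilibration with 100 uM RO 20-1724, compounds incubated 30 min before bottom-read fluorescence at 590 nm.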
TSHR agonist – agonists of human thyroid stimulating hormone receptor; Potency, µM (top dose mostly 57.1 µM), for inactives: at the top dose activation, actives largely listed as activators; HEK293-CNG-TSHR cells (CNG channel as cAMP sensor), membrane potential dye, cAMP; P16473; 73,000 compounds, 0.48% hits; active = well fitted activation curve with a large enough effect in the main read-out, with a control signal flat, not every such curve was filed as active; inconclusive = small, poorly fitted or top-dose-only effect, or a change in a side signal; inactive = no such curve, though single readings can be large or run the other way; % of control where 0% means no effect;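 also: the control signal comes from parental cells without the receptor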
Target sequence (P16473 whole entry, looked up): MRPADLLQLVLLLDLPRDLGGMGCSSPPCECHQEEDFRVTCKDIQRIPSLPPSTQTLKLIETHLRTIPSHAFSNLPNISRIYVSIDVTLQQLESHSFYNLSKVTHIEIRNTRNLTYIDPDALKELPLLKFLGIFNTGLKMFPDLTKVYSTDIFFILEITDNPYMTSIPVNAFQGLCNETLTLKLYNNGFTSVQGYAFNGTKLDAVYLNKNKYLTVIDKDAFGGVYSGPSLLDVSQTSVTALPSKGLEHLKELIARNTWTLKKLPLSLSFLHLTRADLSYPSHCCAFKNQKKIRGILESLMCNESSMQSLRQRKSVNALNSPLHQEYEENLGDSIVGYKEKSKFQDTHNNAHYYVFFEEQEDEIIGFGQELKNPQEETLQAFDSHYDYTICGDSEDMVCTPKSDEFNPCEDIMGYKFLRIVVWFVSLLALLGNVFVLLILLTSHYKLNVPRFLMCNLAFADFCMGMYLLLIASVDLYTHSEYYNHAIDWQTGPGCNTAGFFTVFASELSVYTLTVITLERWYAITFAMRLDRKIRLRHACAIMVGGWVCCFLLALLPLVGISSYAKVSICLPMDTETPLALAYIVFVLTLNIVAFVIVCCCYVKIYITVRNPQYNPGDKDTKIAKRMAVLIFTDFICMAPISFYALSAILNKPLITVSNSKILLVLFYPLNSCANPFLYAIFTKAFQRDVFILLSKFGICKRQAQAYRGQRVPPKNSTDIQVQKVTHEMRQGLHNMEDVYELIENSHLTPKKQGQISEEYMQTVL
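HEK 293 cells stably expressing TSHR and a modified CNG channel, with CNG-only parental cells as counterscreen, were preloaded 60 min at room temperature with membrane potential dye containing 100 uM RO 20-1724. Compound exposure was 30 min, and depolarization was read as fluorescence at 590 nm.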
Active calls of the source: *; ? = inconclusive; . = no result shown; ! = not confirmed by another sample; [ ] = dose if it differs, or a comment. In the library only some 2.9% were active in any assay of this set; here they are far more common. Potency is read from the fitted curve at half-maximal effect.

SMILES	HEK293 cAMP cs	TSHR agonist
Cc1nn(Cc2ccccc2Cl)c(Cl)c1C(=O)OCC(=O)NCc1ccco1	25µM*	?
CC(C)(C)NC[C@H](O)c1ccccc1Cl	4%	15%
N[C@H](Cn1oc(=O)[nH]c1=O)C(=O)O	10%	8%
CN(C)[C@@H]1C(=O)C(C(N)=O)=C(O)[C@]2(O)C(=O)C3=C(O)c4c(O)cccc4[C@@](C)(O)[C@@H]3C[C@@H]12	4%	-4%
O=c1cccc2n1C[C@@H]1C[C@H]2CN2CCCC[C@H]12	-10%	-8%
O=C(Nc1cccnc1)c1c(O)c2c(n(Cc3ccccc3)c1=O)CCCC2	13µM*	?
COc1ccc2c(c1OC)C(=O)O[C@H]2[C@H]1c2cc3c(cc2CCN1C)OCO3	13µM*!	?
CCCCCP(=O)(O)c1ccccc1	6%	0%
c1ccc(CN2CCC3(CCc4ccccc43)CC2)cc1	32µM*	?
CCNC(=O)[C@@H]1O[C@@H](n2cnc3c(N)ncnc32)[C@H](O)[C@H]1O	0.16µM*	?
C=CCN1CC[C@]23c4c5ccc(O)c4O[C@@H]2/C(=N/NC(=O)c2ccccc2)CC[C@@]3(O)[C@H]1C5	3%	2%
COc1cc2c(cc1OC)[C@]13CC[N@+]4(C)CC5=CCO[C@H]6CC(=O)N2[C@@H]1[C@@H]6[C@@H]5C[C@]34O	3%[11.4 µM]	0%[11.4 µM]
COc1cc2c(cc1O)CCN[C@H]2C	3%	2%
COc1ccc2c(c1OC)CN1CCc3cc4c(cc3[C@H]1C2)OCO4	-1%[25.6 µM]	4%[25.6 µM]
O=[As](O)(O)c1ccc(Cc2ccc([As](=O)(O)O)cc2)cc1	-6%[11.4 µM]	2%[11.4 µM]
Cc1nn(CCC#N)c2c1P(=S)(N1CCCC1)OC(c1ccc(F)cc1)=N2 (stereo not drawn)	27%	16µM*
CCC(=O)Nc1c(C)nn(C(=O)CC)c1C	32µM*	?
CC(=O)OC1=CC2=CC[C@H]3[C@H]4CCC(=O)[C@@]4(C)CC(=O)[C@]3(S)[C@]2(C)CC1	-5%[11.4 µM]	-1%[11.4 µM]
C[C@@H](Cc1cccc(C(F)(F)F)c1)NCCCc1ccccc1	40µM*	?
CC(C)CN1CCCC2(CCN(C(=O)c3ccncc3)CC2)C1	6%	-5%
CN(C)c1ccc2c(c1)N=C(c1ccco1)OP2(=S)N1CCOCC1 (stereo not drawn)	25%	16µM*
CC1N(P(=O)(c2ccccc2)c2ccccc2)CC(O)(c2ccccc2)CC12CC2 (stereo not drawn)	16µM*	?
Clc1ccc(N2C[C@H]3CC[C@@H](C2)N3)nn1	2%	3%
COc1cc2c(cc1OC)[C@]13CCN4CC5=CCO[C@@H]6CC(=O)N2[C@@H]1[C@H]6[C@@H]5C[C@H]43	8%	5%
COC(=O)[C@@H]1C[C@@]1(C)[C@@H](NP(=O)(c1ccccc1)c1ccccc1)c1ccccc1	1.3µM*	?
SMILES	HEK293 cAMP cs	TSHR agonist
C[C@@H]1O[C@@H](O[C@H]2C[C@@H](O)[C@]3(CO)[C@@H]4[C@@H](O)C[C@]5(C)[C@H]([C@@H]6COC(=O)C6)CC[C@@]5(O)[C@H]4CC[C@@]3(O)C2)[C@H](O)[C@H](O)[C@@H]1O	25µM*	?
NNc1c(C(N)=O)c2c(N)ncnc2n1[C@@H]1O[C@H](CO)[C@@H](O)[C@@H]1O	-6%[11.4 µM]	2%[11.4 µM]
COc1ccc2c(c1O)-c1cccc3c1[C@H](C2)N(C)CC3	13%	4%
CCCN1CCc2cccc3c2[C@@H]1Cc1ccc(O)c(O)c1-3	-2%	1%
COc1ccc(C2=NCC(=O)N(CC(=O)NCc3ccco3)c3sc4c(c32)CCCC4)cc1OC	12%	.
CC(C)[C@@]1(NC(=O)[C@@H]2C=C3c4cccc5[nH]cc(c45)C[C@@H]3N(C)C2)O[C@]2(O)[C@H]3CCCN3C(=O)[C@H](Cc3ccccc3)N2C1=O	-11%	-6%
COc1ccc(Cn2c(N)c(C(=O)NCc3ccco3)c3nc4ccccc4nc32)cc1OC	-8%	-8%
CC(=Nc1ccc2c(c1)CCC2)c1c(O)n(C)c(=O)n(C)c1=O	24%	21%
CCCCCCn1c(=O)c(C(=O)Nc2ccncc2)c(O)c2ccccc21	-1%	13%
C[C@@]12CC[C@H](O)C[C@@H]1CC[C@H]1[C@H]2C[C@@H](O)[C@]2(C)[C@@H](C3=CC(=O)OC3)CC[C@@]12O	20%	12%
CN1C[C@@H](CS(=O)(=O)N(C)C)C[C@H]2c3cccc4c3c(cn4C)C[C@@H]21	11%	4%
CC(C)(C)[C@@]1(O)C[C@@H]2OC(=O)C[C@@]23C(=O)O[C@H]2OC(=O)[C@@H](O)[C@]231	-2%	-3%
CO[C@@H](C)[C@](O)(C(=O)OC1=CCN2CC[C@H](O)[C@H]12)C(C)C	9%	-2%
CN1C[C@H](CO)C=C2c3cccc4[nH]cc(c34)C[C@@H]21	-9%[25.6 µM]	-17%[25.6 µM]
CC(C)[C@@]1(NC(=O)[C@H]2C[C@H]3c4cccc5[nH]cc(c45)C[C@@H]3N(C)C2)O[C@]2(O)[C@H]3CCCN3C(=O)[C@H](Cc3ccccc3)N2C1=O	-5%	-39%
NS(=O)(=O)C[C-]1C=C[CH]([Sb-]([Cl])([Cl])([Cl])([Cl])[Cl])C=C1.c1ccncc1 (stereo not drawn)	18%[11.4 µM]	-7%[11.4 µM]
CC(=O)N1C[C@@H]2C[C@H](C1)c1cccc(=O)n1C2	1%	3%
O=C(O)/C=C\c1ccc[c]([Sb](=[O])([OH])[OH])c1	0%[11.4 µM]	-7%[11.4 µM]
COc1cc2cc(c1Cl)N(C)C(=O)C[C@H](OC(=O)C(C)C)[C@]1(C)O[C@@H]1[C@@H](C)[C@H]1C[C@](O)(NC(=O)O1)[C@@H](OC)/C=C\C=C(\C)C2	1µM*	?
CCOC(=O)c1c(C)n(CCN2CCN(C)CC2)c2ccc(OC)cc12	7%	8%
CCOC(=O)c1c(C)n(Cc2ccco2)c2ccc(OC)cc12	25µM*	?
Cc1cc(S(=O)(=O)NCC(C)C)ccc1OCC(=O)N1CCN(Cc2ccccc2)CC1	5%	19%
CCN(CC)C(=O)N[C@@H]1C=C2c3cccc4[nH]cc(c34)C[C@@H]2N(C)C1	16µM*!	?
O=C(Cn1cc(C(=O)c2ccccc2)c2ccccc21)NCc1ccco1	21%	24%
CN1CCCC2(CCN(C(=O)c3ccncc3)CC2)C1	10µM*	?
SMILES	HEK293 cAMP cs	TSHR agonist
N=C(N)SCc1ccc(Cl)c2ccccc12 (tested in a mixture with another compound)	17%[11.4 µM]	14%[11.4 µM]
CCCCn1c(C)c(C(=O)O)c2cc(OC)ccc21	18%	8%
O=C(CSc1nnc2c3c4c(sc3ncn12)CCCC4)NCc1ccco1	13µM*	?
CCCC[C@@H]1C[C@H]1C(NP(=O)(c1ccccc1)c1ccccc1)c1ccc(Cl)cc1 (stereo partly drawn)	2.5µM*	?
C[C@H]1CC[C@@H]2[C@@H](C)C(=O)O[C@H]3O[C@@]4(C)CC[C@@H]1[C@]32OO4	11%	11%
CN[C@H]1[C@H](C)O[C@@H](O[C@@H]2C/C=C(/C)C/C(C)=C\C=C/CC[C@@H](C)CNC(=O)/C=C\C=C/[C@H]2C)C[C@@H]1O	4%[11.4 µM]	-1%[11.4 µM]

Screening results: PubChem BioAssay, National Center for Advancing Translational Sciences (NCATS)
